About 83,000 compounds went through this panel and 20% of them were active in at least one assay; those are over-represented in the sample as a whole.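 Testing used 96-well plates and a 48-hour single-concentration exposure. Example: -40 means 40% of the starting cells died.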 The source made the active and inactive calls. Rule for the calls: active = growth percent below 10; inactive = the rest.
Legend:
Assay in all cases: NCI-60 one-dose screen, 48 h (100 = growth as untreated, 0 = no growth, -100 = all killed)
Conditions in all cases: 10 µM unless noted
[1] = tested on: NCI-H23 lung
[2] = tested on: NCI-H226 lung
[3] = tested on: NCI-H322M lung
[4] = tested on: HOP-62 NSCLC
[5] = tested on: NCI-H460 lung
[6] = tested on: HOP-92 NSCLC
[7] = tested on: NCI-H522 lung
[8] = tested on: A549/ATCC NSCLC
[9] = tested on: 786-0 renal
[10] = tested on: COLO 205 colon
[11] = tested on: DU-145 prostate
[12] = tested on: K-562 leukemia
[13] = tested on: MALME-3M melanoma
[14] = tested on: MDA-MB-231 breast
[15] = tested on: RXF 393 renal
[16] = tested on: SF-268 CNS
[17] = tested on: SF-295 CNS
[18] = tested on: SF-539 CNS
[19] = tested on: UACC-257 melanoma
[20] = tested on: M14 melanoma

Measured: growth

CCCOc1cc2ccccc2cc1C(=O)Nc1nc(N)c2c(ccc3nccc32)[nH]1
active: [1] -55.1% | [2] -56.6% | [3] -35.1% | [4] -68.8% | [5] -75.8% | [6] -71.2% | [7] -59.6% | [8] -70.3% | [9] -71.9% | [10] -78.3% | [11] -65.8% | [12] -28.9% | [13] -76.1% | [14] -67.1% | [15] -77.1% | [16] -68.6% | [17] -76.6% | [18] -77.7% | [19] -77.6% | [20] -69.8%

Cc1ccccc1COc1ccc(-c2ccnn2-c2ccc(Cl)cc2)cc1
inactive: [1] 76.6% | [2] 70.3% | [3] 96.9% | [4] 49.3% | [5] 58.3% | [6] 74.2% | [7] 29.1% | [8] 49.6% | [9] 82.8% | [10] 71.2% | [11] 88.1% | [12] 13.7% | [13] 67.2% | [14] 84.2% | [15] 60.3% | [16] 80.5% | [17] 53.1% | [18] 71.8% | [19] 75.7% | [20] 39%

C#CCOc1ccc2ncnc(Nc3cccc(CNC(=O)C=C)c3)c2c1
inactive: [1] 104% [8.25 µM] | [2] 77.3% [8.25 µM] | [3] 105% [8.25 µM] | [4] 108% [8.25 µM] | [5] 101% [8.25 µM] | [6] 93.3% [8.25 µM] | [7] 91.9% [8.25 µM] | [8] 102% [8.25 µM] | [9] 93.1% [8.25 µM] | [10] 111% [8.25 µM] | [11] 108% [8.25 µM] | [12] 104% [8.25 µM] | [13] 109% [8.25 µM] | [14] 101% [8.25 µM] | [15] 79.4% [8.25 µM] | [16] 86.2% [8.25 µM] | [17] 102% [8.25 µM] | [18] 99.9% [8.25 µM] | [19] 106% [8.25 µM] | [20] 103% [8.25 µM]

Cc1ccc(-c2onc3c(=O)[nH]nc(-c4ccccc4)c23)cc1
inactive: [1] 22.8% | [2] 61.6% | [3] 56.9% | [4] 26.5% | [5] 19.1% | [6] 31.8% | [8] 31.5% | [9] 37.1% | [11] 19.4% | [12] 14.7% | [13] 82.6% | [14] 34.9% | [15] 31.8% | [16] 48.6% | [17] 23.7% | [19] 47.3% | [20] 23.2%
active: [7] -19.5% | [10] 7.07% | [18] -4.93%

CN1CCN(CCCOc2cccc3nc(Nc4ccc(Cl)c(F)c4)ccc23)CC1
inactive: [1] 63.3% | [2] 58.1% | [3] 33.6% | [4] 61% | [5] 13.2% | [6] 30.8% | [7] 29.8% | [8] 40.1% | [9] 64.1% | [11] 38.8% | [15] 54% | [16] 44.3% | [17] 46% | [18] 16.9%
active: [10] -54.7% | [12] -48.6% | [13] 1.94% | [14] -57.6% | [19] -31% | [20] -27.7%

O=C1C=C(OCC=C(Cl)Cl)C(=O)c2ccccc21
inactive: [1] 57.4% | [2] 97.3% | [3] 101% | [4] 87.2% | [5] 99.9% | [6] 73.7% | [7] 51.8% | [8] 91.3% | [9] 94.9% | [10] 137% | [11] 77.4% | [12] 80% | [13] 80.9% | [14] 84.7% | [15] 86.6% | [16] 94.4% | [17] 92.8% | [18] 93.2% | [19] 76.4% | [20] 83.3%

COc1cc(-c2nc3cc(Cl)c(Cl)cc3[nH]2)ccc1OCC(=O)N=Nc1c(O)[nH]c2ccccc12
active: [1] -81.1% | [2] -27.2% | [3] -40.7% | [4] -60.2% | [5] -68% | [6] -67.2% | [7] -64.3% | [8] 4.16% | [9] -82.6% | [10] -78% | [11] -69.9% | [12] -32.4% | [13] -94% | [14] -82.2% | [15] -75.9% | [16] -34.9% | [17] -87.5% | [18] -87.3% | [19] -60.2% | [20] -76.1%
